Drawing on PubChem BioAssay (Tox21), this text covers outcome and Potency for 8 compounds.

Assay [1] in a line: qHTS assay to identify small molecule agonists of the vitamin D receptor (VDR) signaling pathway - cell viability counter screen (AID 743224). Also: nearly all actives have a fitted effect of over 50% in size. The procedure, abridged:
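Cells: VDR-bla, 2,000/well, settled 4 h. Treatment: compounds in DMSO, 16 h, 37C/5% CO2. Readout: CellTiter-Glo luminescence after 30 min RT.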
On the technique in general: Quantitative high-throughput screening tests each substance at several concentrations.

The nature of assay [2]: qHTS assay to identify small molecule antagonists of the vitamin D receptor (VDR) signaling pathway - cell viability counter screen (AID 743225). Also: nearly all actives have a fitted effect of over 50% in size. The procedure, abridged:
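Cytotoxicity toward the VDR-bla HEK 293T line was scored by ATP-based CellTiter-Glo luminescence, read in the wells already used for the beta-lactamase readout after 16 h compound treatment under 3 nM 1-alpha,25-dihydroxyvitamin D3 stimulation.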

Assay [3] can be described thus: qHTS assay to identify small molecule agonists of the NFkB signaling pathway (AID 1159509; active = well fitted curve in the direction sought with a large enough effect in the signal ratio in the repeat runs, not every such curve was filed as active; the % refers to the signal ratio). The procedure, abridged: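 Readout: FRET fluorescence, 405 nm excitation, 460/530 nm emission; beta-lactamase expression disrupts FRET. Cells: ME-180 stably carrying NF-kB-driven bla reporter. Compound exposure 5 hr, 37 C, 5% CO2.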
Assay [4] is described as follows: qHTS assay to identify small molecule agonists of the NFkB signaling pathway - cell viability counter screen (AID 1159515; calls by dose curve; also: nearly all actives have a fitted effect of over 55% in size). An outline of the steps:
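Cells are seeded (2,000 NFkB-bla ME-180 per well), rested overnight, and dosed with DMSO-dissolved compounds for 5 hr at 37 C. Viability is then read by CellTiter-Glo luminescence after 30 min at room temperature.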

The nature of assay [5]: qHTS assay to identify small molecule agonists of the endoplasmic reticulum stress response signaling pathway (AID 1159516; active = well fitted activation curve with a large enough effect in the signal ratio in the repeat runs, not every such curve was filed as active; the % refers to the signal ratio). An outline of the steps:
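Cells are seeded at 1,500 per well and incubated overnight. Compounds in DMSO are added for 5 hr at 37 C, then beta-lactamase FRET substrate for 2 hr at room temperature, and fluorescence at 460 and 530 nm is measured.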

The nature of assay [6]: qHTS assay to identify small molecule agonists of the endoplasmic reticulum stress response signaling pathway - cell viability counter screen (AID 1159517; calls by dose curve;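 also: HeLa cells carrying an ER stress response element beta-lactamase reporter; nearly all actives have a fitted effect of over 50% in size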). An outline of the steps:
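Cytotoxicity of test compounds toward ESRE-bla HeLa cells was assessed after 5 hr exposure. The luminescent CellTiter-Glo signal was measured 30 min after reagent addition.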

Assay [7] is described as follows: qHTS assay to identify small molecule antagonists of the retinoid-related orphan receptor gamma (ROR-gamma) signaling pathway - cell viability counter screen (AID 1159520). Also: nearly all actives have a fitted effect of over 50% in size. The procedure, abridged: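 Tet-on ROR gamma CHO cells (1,000/well) were plated 4 hr, given compounds in DMSO for 2 hr at 37 C, then induced with 1 uM final doxycycline for 16 hr. Viability was read as ATP by CellTiter-Glo luminescence after 30 min.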

Assay [8] concerns the target Nuclear receptor ROR-gamma (Homo sapiens) (UniProt P51449). As to the kind of experiment: qHTS assay to identify small molecule antagonists of the retinoid-related orphan receptor gamma (ROR-gamma) signaling pathway (AID 1159521). The procedure, abridged:
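Readout: ONE-Glo luciferase luminescence, 30 min at room temperature. System: Tet-on RORγ CHO, RORE-LUC. Sequence: compound 2 h, doxycycline 1 uM final, 16 h at 37 C.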

Assay [9] in a line: qHTS assay to identify small molecule agonists of the AP-1 signaling pathway - cell viability counter screen (AID 1159525; calls by dose curve; also: nearly all actives have a fitted effect of over 55% in size). The procedure, abridged: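 Each titration point was normalised to DMSO and tetra n-octyl ammonium bromide controls. The read was Cell Titer Glo luminescence after 30 min at RT, following 5 h compound exposure of ME-180 AP-1-bla cells at 37 °C.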
Assay [10] can be described thus: qHTS assay to identify small molecule agonists of the AP-1 signaling pathway (AID 1159526; calls by dose curve).
The target of assay [11] is Retinoic acid receptor RXR-alpha (Homo sapiens) (UniProt P19793). Kind of assay: qHTS assay to identify small molecule agonists of the RXR signaling pathway (AID 1159527; calls by dose curve; also: nearly all actives have a fitted effect of over 35% in size). An outline of the steps:
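Reporter activation is measured as beta-lactamase activity via FRET substrate cleavage (emission 460/530 nm) in HEK 293T cells expressing an RXR-alpha-driven bla construct, following 16 hr compound exposure at 37 C.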

A short description of assay [12]: qHTS assay to identify small molecule agonists of the RXR signaling pathway - cell viability counter screen (AID 1159529). Also: nearly all actives have a fitted effect of over 50% in size. An outline of the steps: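 Tox21 10K compounds were tested for cytotoxicity against GeneBLAzer RXR-alpha HEK 293T cells grown in 2% charcoal-stripped FBS. Exposure lasted 16 hr at 37 C, 5% CO2; viability read by CellTiter-Glo luminescence.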

Assay [13] can be described thus: qHTS assay to identify small molecule antagonists of the retinoid acid receptor (RAR) signaling pathway - cell viability counter screen (AID 1159551). Also: nearly all actives have a fitted effect of over 35% in size. An outline of the steps: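 Cells (C3RL4) are plated, incubated overnight, dosed with compound in DMSO, then given retinol at 1 uM final. After 6 h at 37 C, CellTiter-Glo is added and luminescence read following 30 min at room temperature.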

Assay [14] can be described thus: qHTS assay to identify small molecule antagonists of the retinoic acid receptor (RAR) signaling pathway (AID 1159552; also: nearly all actives have a fitted effect of over 50% in size; also: potency is read from the fitted curve at half-maximal effect). The procedure, abridged:
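Overnight-plated C3RL4 reporter cells get compound, then retinol to 1 uM final; plates sit 6 hr at 37 C, 5% CO2. A luciferase reagent is added and light output recorded after 30 min at room temperature.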

Assay [15] can be described thus: qHTS assay to identify small molecule agonists of the retinoic acid receptor (RAR) signaling pathway (AID 1159553). Particulars: C3RL4 RARE luciferase reporter, agonist, 6 h; activation: at 73.3 µM (top of the series). The procedure, abridged:
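Seed C3RL4 reporter cells at 1,000 per well and incubate overnight at 37 C. Add compounds in DMSO, incubate 6 hr. Add luciferase reagent, wait 30 min at room temperature, read luminescence.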

A short description of assay [16]: qHTS assay to identify small molecule antagonists of the estrogen related receptor (ERR) signaling pathway from Tox21 library - cell viability counter screen (AID 1224834). Also: nearly all actives have a fitted effect of over 30% in size. An outline of the steps:
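ERR cells, 2,000/well; 6 h settle at 37 C/5% CO2; pin-tool compound transfer in DMSO; 17.5 h at 37 C; CellTiter-Fluor, 30 min; fluorescence intensity.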

The target in assay [17] is Luciferin 4-monooxygenase (Photinus pyralis) (UniProt P08659). As to the kind of experiment: qHTS assay to identify small molecule inhibitors of firefly luciferase (AID 1224835). Also: nearly all actives have a fitted effect of over 25% in size. An outline of the steps:
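Quantitative HTS format; KM concentrations of both substrates. Purified P. pyralis FLuc activity quantified from luminescence images.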

Assay [18] is described as follows: qHTS assay to identify small molecule agonists of the constitutive androstane receptor (CAR) signaling pathway - cell viability counter screen (AID 1224836). Also: nearly all actives have a fitted effect of over 45% in size. An outline of the steps:
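Fluorescence from CellTiter-Fluor indicates live cells after 23 h exposure. The human hepatoma line expresses hCAR and a CYP2B6-2.2kb reporter. Incubation medium contains 0.75 uM PK11195 (final).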

A short description of assay [19]: qHTS assay to identify small molecule antagonists of the constitutive androstane receptor (CAR) signaling pathway - cell viability counter screen (AID 1224837). Also: nearly all actives have a fitted effect of over 45% in size. An outline of the steps: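 Viability was measured with CellTiter-Fluor in a HepG2 line carrying stably transfected hCAR and a CYP2B6-2.2kb construct. Cells were exposed for 23 hr at 37 C to 15 compound concentrations with 50 nM CITCO as agonist.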

The target of assay [20] is Nuclear receptor subfamily 1 group I member 3 (Homo sapiens) (UniProt Q14994). As to the kind of experiment: qHTS assay to identify small molecule antagonists of the constitutive androstane receptor (CAR) signaling pathway (AID 1224838).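 Also: HepG2 cells stably expressing hCAR with CYP2B6 luciferase reporter stimulated by CITCO; nearly all actives have a fitted effect of over 40% in size.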 An outline of the steps:
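Antagonist mode used CITCO at a final 50 nM to activate CAR in human hepatoma HepG2 cells carrying stable hCAR and a 2.2 kb CYP2B6 promoter-luciferase construct. Compounds were tested at 15 concentrations over 24 h, with luminescence as the end point.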

The structures appear in SMILES notation. Results filed as inconclusive are left out. Values without a mark were called inactive. The source made the active and inactive calls. Unless noted, calls follow the shape of the dose curve; as a rule, active = well fitted curve in the direction sought with a large enough effect in the repeat runs; inconclusive = weak or mixed curves; inactive = no such curve, though single readings can be large; an effect the other way counts as inactive or inconclusive.

Sequence of Luciferin 4-monooxygenase (Photinus pyralis) (P08659 whole entry, looked up): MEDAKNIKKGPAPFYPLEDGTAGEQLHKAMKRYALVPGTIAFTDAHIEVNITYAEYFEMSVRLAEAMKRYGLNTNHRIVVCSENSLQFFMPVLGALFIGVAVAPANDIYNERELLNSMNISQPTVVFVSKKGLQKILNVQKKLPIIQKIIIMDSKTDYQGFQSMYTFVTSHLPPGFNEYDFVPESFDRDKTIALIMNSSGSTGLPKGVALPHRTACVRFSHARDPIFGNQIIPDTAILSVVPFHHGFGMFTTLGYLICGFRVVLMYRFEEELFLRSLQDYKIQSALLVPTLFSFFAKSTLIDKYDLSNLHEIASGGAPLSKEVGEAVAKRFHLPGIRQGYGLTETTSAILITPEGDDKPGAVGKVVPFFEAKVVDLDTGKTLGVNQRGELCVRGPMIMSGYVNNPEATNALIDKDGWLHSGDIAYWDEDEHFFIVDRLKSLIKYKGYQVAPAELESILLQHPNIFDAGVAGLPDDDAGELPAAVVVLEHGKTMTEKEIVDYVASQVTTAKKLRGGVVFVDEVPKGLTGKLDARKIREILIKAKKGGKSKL
Sequence of Retinoic acid receptor RXR-alpha (Homo sapiens) (P19793 whole entry, looked up): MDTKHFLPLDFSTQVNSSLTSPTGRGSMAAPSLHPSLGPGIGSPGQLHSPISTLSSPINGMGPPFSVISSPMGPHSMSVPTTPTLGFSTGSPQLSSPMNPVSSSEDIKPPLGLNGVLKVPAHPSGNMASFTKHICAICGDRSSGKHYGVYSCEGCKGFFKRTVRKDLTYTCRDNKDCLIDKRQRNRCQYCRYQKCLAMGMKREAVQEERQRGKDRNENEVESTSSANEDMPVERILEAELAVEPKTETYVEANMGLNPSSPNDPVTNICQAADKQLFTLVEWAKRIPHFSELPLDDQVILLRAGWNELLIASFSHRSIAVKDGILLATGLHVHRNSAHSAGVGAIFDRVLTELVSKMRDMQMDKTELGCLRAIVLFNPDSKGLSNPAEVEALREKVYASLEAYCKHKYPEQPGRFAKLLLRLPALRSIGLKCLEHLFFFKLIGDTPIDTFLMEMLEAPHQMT
Sequence of Nuclear receptor subfamily 1 group I member 3 (Homo sapiens) (Q14994 whole entry, looked up): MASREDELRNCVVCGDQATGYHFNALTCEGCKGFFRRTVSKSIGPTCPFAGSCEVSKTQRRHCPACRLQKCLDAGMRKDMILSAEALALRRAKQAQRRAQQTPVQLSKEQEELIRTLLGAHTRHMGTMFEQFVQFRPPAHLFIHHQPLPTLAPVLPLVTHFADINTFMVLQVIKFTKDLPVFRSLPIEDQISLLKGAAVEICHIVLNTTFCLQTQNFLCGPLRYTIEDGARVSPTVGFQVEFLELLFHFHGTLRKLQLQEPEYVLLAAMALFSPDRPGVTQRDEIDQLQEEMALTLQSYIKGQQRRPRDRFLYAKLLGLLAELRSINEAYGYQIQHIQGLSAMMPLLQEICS

For the compound `CCC(C)N` (stereo not given), the compound was classed as inactive in assay [1], in assay [2], in assay [3], in assay [4], in [5] and in assay [6]. Also, the result in [7], in assay [8], in assay [9], in assay [10], in [12] and in [13] was inactive. The compound was called inactive in assay [18]. For the same compound, the Potency entry in [11], in [14], in assay [15], in [16], in assay [17] and in assay [19] was “inactive” in each case.
For `C[N+](C)(C)CC(O)CCl` (stereo not given), the compound was called inactive in assay [1], in assay [2], in [3], in assay [4], in [5] and in assay [6]. Besides, the compound was called inactive in [7], in assay [8], in assay [9], in [10], in [12] and in assay [13]. For the same compound, in assay [18], the compound was classed as inactive. In addition, the Potency entry in assay [11], in [14], in assay [15], in [16] and in assay [19] was “inactive” throughout.
In the case of `COc1cc2c3cc1Oc1cc(ccc1O)C[C@@H]1c4c(cc(OC)c(O)c4Oc4ccc(cc4)C[C@@H]3N(C)CC2)CC[N+]1(C)C`, the compound was classed as inactive in [1], in assay [2], in [3], in assay [4], in assay [5] and in assay [6]. For the same compound, the compound was classed as inactive in assay [7], in assay [8], in assay [9], in [10], in assay [12] and in assay [13]. Moreover, the result in [18] was inactive. In addition, the Potency result in assay [11], in [14], in assay [16], in assay [17] and in assay [19] was “inactive” in each case.
Take `C=C(C)C(=O)OC`: the compound was classed as inactive in [1], in assay [2], in assay [3], in assay [4], in assay [5] and in assay [6]. The call in assay [7], in assay [8], in assay [9], in assay [10], in assay [12] and in [13] was inactive. In [18], the compound was called inactive. Moreover, the Potency result in assay [11], in assay [14], in assay [15], in [16], in [19] and in assay [20] was “inactive” each time.
For `C[C@H](CCC(=O)NCC(=O)O)[C@H]1CC[C@H]2[C@@H]3[C@H](O)C[C@@H]4C[C@H](O)CC[C@]4(C)[C@H]3C[C@H](O)[C@]12C`, the call in assay [1], in [3], in assay [4], in [5], in [6] and in [7] was inactive. Moreover, the compound was classed as inactive in assay [8], in assay [9], in [10], in [12], in [13] and in [18]. The Potency entry in assay [11], in [14], in [15], in [16] and in assay [19] was “inactive” each time.
`C[C@H](CCC(=O)O)[C@H]1CC[C@H]2[C@@H]3[C@H](O)C[C@@H]4C[C@H](O)CC[C@]4(C)[C@H]3C[C@H](O)[C@]12C`: the call in assay [1], in assay [2], in [3], in assay [4], in assay [5] and in [6] was inactive. For the same compound, the result in assay [7], in [8], in [9], in [10], in assay [12] and in assay [13] was inactive. For the same compound, the compound was classed as inactive in assay [18]. In addition, the Potency entry in assay [11], in [14], in [15], in [17] and in assay [19] was “inactive” throughout.
On to `CNCc1ccccc1`, for which the compound was classed as inactive in assay [1], in assay [2], in [3], in assay [4], in [5] and in [6]. Besides, the call in assay [7], in assay [8], in assay [9], in [10], in assay [12] and in assay [13] was inactive. In [18], the result was inactive. The Potency result in [11], in assay [15], in [16] and in [19] was “inactive” throughout. In assay [14], the Potency was 106 nM (active).
Regarding `CCCCC[Si](OCC)(OCC)OCC`, the compound was called inactive in assay [1], in assay [2], in [3], in assay [4], in [5] and in assay [6]. Also, the compound was classed as inactive in assay [7], in [8], in assay [9], in assay [10], in assay [12] and in assay [13]. In addition, the call in [18] was inactive. For the same compound, the Potency entry in [11], in assay [14], in assay [15], in [17] and in [19] was “inactive” each time.
